{
  "source": "the supplement of paper PMC7695840",
  "note": "Structures can show the parent of a compound that is named as a salt.",
  "data": [
    {"test_system": "Staphylococcus aureus MW2 delta-mecA (mecA-)", "test": "normalized GFP fluorescence (growth of mecA- strain) (fraction of control range); higher = more growth of mecA- strain", "details": "compound concentration: 150 uM; cefoxitin: subinhibitory; fluorescent label: GFP", "in_short": "(§1)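 Two pre-induced S. aureus MW2 strains, one with the gene labeled by DsRed and one lacking it labeled by GFP, were mixed 1:1 in LB with a subinhibitory antibiotic dose set daily. The mix went at 5 µL/well onto 150 μM compound (1.5% DMSO) in 1536-well plates, single replicate, and grew unshaken 20 h at 37 °C, 90% humidity. DsRed (540/590) and GFP (485/520) values were scaled per plate between single-strain control medians, and plates with high untreated ratios or rows with DsRed/GFP >10 were left out.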", "values": [
      {"compound": "Cc1nc(-c2ccc(OCC(C)C)c(C#N)c2)sc1C(=O)O", "note": "[Febuxostat (Uloric)]", "normalized GFP fluorescence": 0.0973},
      {"compound": "CC(=O)N[C@@H](CS)C(=O)O", "normalized GFP fluorescence": 0.328},
      {"compound": "Nc1ncn([C@@H]2O[C@H](CO)[C@@H](O)[C@H]2O)c(=O)n1", "normalized GFP fluorescence": 0.292},
      {"compound": "CCOC(=O)C1=C(COCCN)NC(C)=C(C(=O)OC)C1c1ccccc1Cl", "note": "(stereo not drawn)", "normalized GFP fluorescence": -0.0144},
      {"compound": "NS(=O)(=O)c1cc2c(cc1C(F)(F)F)NCNS2(=O)=O", "normalized GFP fluorescence": 0.22},
      {"compound": "O=C(c1ccccc1)c1ccc2n1CCC2C(=O)O", "note": "(stereo not drawn)", "normalized GFP fluorescence": 0.247},
      {"compound": "N#C[C@@H]1C[C@@H]2C[C@@H]2N1C(=O)[C@@H](N)C12CC3CC(CC(O)(C3)C1)C2", "normalized GFP fluorescence": 0.824},
      {"compound": "CCOC(=O)[C@H](CCc1ccccc1)N[C@@H](C)C(=O)N1Cc2ccccc2C[C@H]1C(=O)O", "normalized GFP fluorescence": 0.324},
      {"compound": "CCCCNc1cc(C(=O)O)cc(S(N)(=O)=O)c1Oc1ccccc1", "normalized GFP fluorescence": 0.446},
      {"compound": "N#CC[C@H](C1CCCC1)n1cc(-c2ncnc3[nH]ccc23)cn1", "normalized GFP fluorescence": 0.187},
      {"compound": "Cc1c(OCC(F)(F)F)ccnc1C[S@@+]([O-])c1nc2ccccc2[nH]1", "normalized GFP fluorescence": 0.348},
      {"compound": "CC(C)c1nc(CN(C)C(=O)N[C@H](C(=O)N[C@@H](Cc2ccccc2)C[C@H](O)[C@H](Cc2ccccc2)NC(=O)OCc2cncs2)C(C)C)cs1", "note": "[Ritonavir]", "normalized GFP fluorescence": 0.0352},
      {"compound": "CCCNS(=O)(=O)Nc1ncnc(OCCOc2ncc(Br)cn2)c1-c1ccc(Br)cc1", "note": "[Macitentan]", "normalized GFP fluorescence": 0.0399},
      {"compound": "Nc1nc(NC2CC2)c2ncn([C@H]3C=C[C@@H](CO)C3)c2n1", "normalized GFP fluorescence": 0.288},
      {"compound": "CC(C)(O)c1ccccc1CC[C@@H](SCC1(CC(=O)O)CC1)c1cccc(/C=C/c2ccc3ccc(Cl)cc3n2)c1", "normalized GFP fluorescence": -0.0136},
      {"compound": "NC(=O)N/N=C/c1ccc([N+](=O)[O-])o1", "note": "[Nitrofurazone (Nitrofural)]", "normalized GFP fluorescence": 0.0137},
      {"compound": "CC(C)NCC(O)c1ccc(NS(C)(=O)=O)cc1", "note": "(stereo not drawn)", "normalized GFP fluorescence": 0.417},
      {"compound": "CC(NCCc1ccc(O)cc1)C(O)c1ccc(O)cc1", "note": "(stereo not drawn)", "normalized GFP fluorescence": 0.828},
      {"compound": "CN(C)CCN(Cc1cccs1)c1ccccn1", "normalized GFP fluorescence": 0.185},
      {"compound": "Cc1cc2c(s1)Nc1ccccc1N=C2N1CCN(C)CC1", "normalized GFP fluorescence": 0.695},
      {"compound": "O=C(O)c1ccccc1C(=O)Nc1ccc(S(=O)(=O)Nc2nccs2)cc1", "normalized GFP fluorescence": 0.538},
      {"compound": "NC(=O)c1ccccc1O", "normalized GFP fluorescence": 0.52},
      {"compound": "CN1CCCC(n2nc(Cc3ccc(Cl)cc3)c3ccccc3c2=O)CC1", "note": "(stereo not drawn) [Azelastine hydrochloride (Astelin)]", "normalized GFP fluorescence": 0.112},
      {"compound": "CC(O)C(=O)O.N", "note": "(stereo not drawn)", "normalized GFP fluorescence": 0.217},
      {"compound": "CC[C@H](C)C(=O)O[C@H]1C[C@@H](C)C=C2C=C[C@H](C)[C@H](CC[C@@H]3C[C@@H](O)CC(=O)O3)[C@H]21", "normalized GFP fluorescence": 0.345},
      {"compound": "CCN(C(=O)c1c(O)c2c(Cl)cccc2n(C)c1=O)c1ccccc1", "normalized GFP fluorescence": 0.0925},
      {"compound": "CC(C)Cc1ccc(C(C)C(=O)O)cc1", "note": "(stereo not drawn)", "normalized GFP fluorescence": 0.142},
      {"compound": "CC(=O)Oc1cccc(O)c1", "normalized GFP fluorescence": 0.353},
      {"compound": "COc1cc(C(=O)NS(=O)(=O)c2ccccc2C)ccc1Cc1cn(C)c2ccc(NC(=O)OC3CCCC3)cc12", "note": "[Zafirlukast (Accolate)]", "normalized GFP fluorescence": -0.00168},
      {"compound": "C#C[C@]1(O)CC[C@H]2[C@@H]3CCC4=Cc5oncc5C[C@]4(C)[C@H]3CC[C@@]21C", "normalized GFP fluorescence": 0.414},
      {"compound": "CN(C)CCC(c1ccc(Br)cc1)c1ccccn1", "note": "(stereo not drawn)", "normalized GFP fluorescence": 0.11},
      {"compound": "CCOC(=O)[N-]c1c[n+](N2CCOCC2)no1", "normalized GFP fluorescence": 0.369},
      {"compound": "Cc1cn([C@H]2C[C@H](N=[N+]=[N-])[C@@H](CO)O2)c(=O)[nH]c1=O", "normalized GFP fluorescence": 0.317},
      {"compound": "CN1CCC[C@@H]1Cc1c[nH]c2ccc(CCS(=O)(=O)c3ccccc3)cc12", "normalized GFP fluorescence": 0.194},
      {"compound": "CC(=O)Nc1cccc(-n2c(=O)n(C3CC3)c(=O)c3c(Nc4ccc(I)cc4F)n(C)c(=O)c(C)c32)c1", "normalized GFP fluorescence": 0.179},
      {"compound": "CCOc1ccc(NC(C)=O)cc1", "normalized GFP fluorescence": 0.419},
      {"compound": "C#C[C@]1(OC(C)=O)CC[C@H]2[C@@H]3CCC4=C[C@@H](OC(C)=O)CC[C@@H]4[C@H]3CC[C@@]21C", "normalized GFP fluorescence": 0.192},
      {"compound": "Clc1ccc2c(c1)CCc1cccnc1C2=C1CCNCC1", "note": "[Desloratadine]", "normalized GFP fluorescence": 0.102},
      {"compound": "O=c1[nH]cnc2c1ncn2[C@@H]1O[C@H](CO)[C@@H](O)[C@H]1O", "note": "[Inosine]", "normalized GFP fluorescence": 0.197}
    ]},
    {"test_system": "Staphylococcus aureus MW2 (mecA+)", "test": "normalized DsRed fluorescence (growth of mecA+ strain) (fraction of control range); higher = more growth of mecA+ strain", "details": "compound concentration: 150 uM; cefoxitin: subinhibitory; fluorescent label: DsRed", "in_short": "as §1", "values": [
      {"compound": "Cc1nc(-c2ccc(OCC(C)C)c(C#N)c2)sc1C(=O)O", "note": "[Febuxostat (Uloric)]", "normalized DsRed fluorescence": 0.396},
      {"compound": "CC(=O)N[C@@H](CS)C(=O)O", "normalized DsRed fluorescence": 0.653},
      {"compound": "Nc1ncn([C@@H]2O[C@H](CO)[C@@H](O)[C@H]2O)c(=O)n1", "normalized DsRed fluorescence": 0.51},
      {"compound": "CCOC(=O)C1=C(COCCN)NC(C)=C(C(=O)OC)C1c1ccccc1Cl", "note": "(stereo not drawn)", "normalized DsRed fluorescence": 1.06},
      {"compound": "NS(=O)(=O)c1cc2c(cc1C(F)(F)F)NCNS2(=O)=O", "normalized DsRed fluorescence": 0.753},
      {"compound": "O=C(c1ccccc1)c1ccc2n1CCC2C(=O)O", "note": "(stereo not drawn)", "normalized DsRed fluorescence": 0.711},
      {"compound": "N#C[C@@H]1C[C@@H]2C[C@@H]2N1C(=O)[C@@H](N)C12CC3CC(CC(O)(C3)C1)C2", "normalized DsRed fluorescence": 0.518},
      {"compound": "CCOC(=O)[C@H](CCc1ccccc1)N[C@@H](C)C(=O)N1Cc2ccccc2C[C@H]1C(=O)O", "normalized DsRed fluorescence": 0.737},
      {"compound": "CCCCNc1cc(C(=O)O)cc(S(N)(=O)=O)c1Oc1ccccc1", "normalized DsRed fluorescence": 0.877},
      {"compound": "N#CC[C@H](C1CCCC1)n1cc(-c2ncnc3[nH]ccc23)cn1", "normalized DsRed fluorescence": 0.956},
      {"compound": "Cc1c(OCC(F)(F)F)ccnc1C[S@@+]([O-])c1nc2ccccc2[nH]1", "normalized DsRed fluorescence": 0.452},
      {"compound": "CC(C)c1nc(CN(C)C(=O)N[C@H](C(=O)N[C@@H](Cc2ccccc2)C[C@H](O)[C@H](Cc2ccccc2)NC(=O)OCc2cncs2)C(C)C)cs1", "note": "[Ritonavir]", "normalized DsRed fluorescence": 1.01},
      {"compound": "CCCNS(=O)(=O)Nc1ncnc(OCCOc2ncc(Br)cn2)c1-c1ccc(Br)cc1", "note": "[Macitentan]", "normalized DsRed fluorescence": 0.379},
      {"compound": "Nc1nc(NC2CC2)c2ncn([C@H]3C=C[C@@H](CO)C3)c2n1", "normalized DsRed fluorescence": 0.69},
      {"compound": "CC(C)(O)c1ccccc1CC[C@@H](SCC1(CC(=O)O)CC1)c1cccc(/C=C/c2ccc3ccc(Cl)cc3n2)c1", "normalized DsRed fluorescence": 0.632},
      {"compound": "NC(=O)N/N=C/c1ccc([N+](=O)[O-])o1", "note": "[Nitrofurazone (Nitrofural)]", "normalized DsRed fluorescence": 0.0574},
      {"compound": "CC(C)NCC(O)c1ccc(NS(C)(=O)=O)cc1", "note": "(stereo not drawn)", "normalized DsRed fluorescence": 0.703},
      {"compound": "CC(NCCc1ccc(O)cc1)C(O)c1ccc(O)cc1", "note": "(stereo not drawn)", "normalized DsRed fluorescence": 0.736},
      {"compound": "CN(C)CCN(Cc1cccs1)c1ccccn1", "normalized DsRed fluorescence": 0.778},
      {"compound": "Cc1cc2c(s1)Nc1ccccc1N=C2N1CCN(C)CC1", "normalized DsRed fluorescence": 0.803},
      {"compound": "O=C(O)c1ccccc1C(=O)Nc1ccc(S(=O)(=O)Nc2nccs2)cc1", "normalized DsRed fluorescence": 0.763},
      {"compound": "NC(=O)c1ccccc1O", "normalized DsRed fluorescence": 0.666},
      {"compound": "CN1CCCC(n2nc(Cc3ccc(Cl)cc3)c3ccccc3c2=O)CC1", "note": "(stereo not drawn) [Azelastine hydrochloride (Astelin)]", "normalized DsRed fluorescence": 1.13},
      {"compound": "CC(O)C(=O)O.N", "note": "(stereo not drawn)", "normalized DsRed fluorescence": 0.837},
      {"compound": "CC[C@H](C)C(=O)O[C@H]1C[C@@H](C)C=C2C=C[C@H](C)[C@H](CC[C@@H]3C[C@@H](O)CC(=O)O3)[C@H]21", "normalized DsRed fluorescence": 0.697},
      {"compound": "CCN(C(=O)c1c(O)c2c(Cl)cccc2n(C)c1=O)c1ccccc1", "normalized DsRed fluorescence": 0.805},
      {"compound": "CC(C)Cc1ccc(C(C)C(=O)O)cc1", "note": "(stereo not drawn)", "normalized DsRed fluorescence": 0.294},
      {"compound": "CC(=O)Oc1cccc(O)c1", "normalized DsRed fluorescence": 0.584},
      {"compound": "COc1cc(C(=O)NS(=O)(=O)c2ccccc2C)ccc1Cc1cn(C)c2ccc(NC(=O)OC3CCCC3)cc12", "note": "[Zafirlukast (Accolate)]", "normalized DsRed fluorescence": 0.0292},
      {"compound": "C#C[C@]1(O)CC[C@H]2[C@@H]3CCC4=Cc5oncc5C[C@]4(C)[C@H]3CC[C@@]21C", "normalized DsRed fluorescence": 0.779},
      {"compound": "CN(C)CCC(c1ccc(Br)cc1)c1ccccn1", "note": "(stereo not drawn)", "normalized DsRed fluorescence": 1.02},
      {"compound": "CCOC(=O)[N-]c1c[n+](N2CCOCC2)no1", "normalized DsRed fluorescence": 0.863},
      {"compound": "Cc1cn([C@H]2C[C@H](N=[N+]=[N-])[C@@H](CO)O2)c(=O)[nH]c1=O", "normalized DsRed fluorescence": 0.887},
      {"compound": "CN1CCC[C@@H]1Cc1c[nH]c2ccc(CCS(=O)(=O)c3ccccc3)cc12", "normalized DsRed fluorescence": 0.948},
      {"compound": "CC(=O)Nc1cccc(-n2c(=O)n(C3CC3)c(=O)c3c(Nc4ccc(I)cc4F)n(C)c(=O)c(C)c32)c1", "normalized DsRed fluorescence": 1.12},
      {"compound": "CCOc1ccc(NC(C)=O)cc1", "normalized DsRed fluorescence": 0.668},
      {"compound": "C#C[C@]1(OC(C)=O)CC[C@H]2[C@@H]3CCC4=C[C@@H](OC(C)=O)CC[C@@H]4[C@H]3CC[C@@]21C", "normalized DsRed fluorescence": 0.568},
      {"compound": "Clc1ccc2c(c1)CCc1cccnc1C2=C1CCNCC1", "note": "[Desloratadine]", "normalized DsRed fluorescence": 0.936},
      {"compound": "O=c1[nH]cnc2c1ncn2[C@@H]1O[C@H](CO)[C@@H](O)[C@H]1O", "note": "[Inosine]", "normalized DsRed fluorescence": 0.97}
    ]}
  ]
}
